In PubChem BioAssay (EPA / NIEHS):
Active and inactive are the calls of the source. Rule for the calls: active = hit-call score of the fitted dose curve at least 0.9, where 1 is the maximum; inactive = score below 0.9.

Assays:
[1] = APR_HepG2_CellLoss_72hr: Apredica 72-hour HepG2 Assay for Cell Loss (AID 2282915); settings: high-content imaging
Procedure, shortened: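 HepG2 cells exposed 72 h to compound at 0.39–200 uM (10 concentrations, duplicate) in 0.5% DMSO. Fixed with 3.7% formaldehyde and Hoechst 33342-stained. Imaged at 20x; nuclear count gives cell number, fitted bidirectionally versus DMSO.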

[2] = APR_HepG2_MitoMembPot_72hr: Apredica 72-hour HepG2 Assay for Mitochondrial Membrane Potential (AID 2282917); settings: imaging, actives raise or lower the signal
Procedure, shortened: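 HepG2 cells dosed 72 hr with compound at 0.39–200 uM in duplicate, 0.5% v/v DMSO final. Mitochondria stained with 250 nM MitoTracker Red CMXRos for 30 min before formaldehyde fixation, imaged by high-content fluorescence; bidirectional fit versus DMSO.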

[3] = APR_HepG2_MitoticArrest_72hr: Apredica 72-hour HepG2 Assay for Mitotic Arrest (AID 2282918); settings: high-content imaging, actives raise or lower the signal
Procedure, shortened: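 HepG2, 72 hr exposure, 0.39–200 uM in duplicate, 0.5% v/v DMSO final. Formaldehyde-fixed, Triton-permeabilized, anti-phospho-histone H3/FITC plus Hoechst. ArrayScan imaging at 20x; curves fit bidirectionally against DMSO baseline.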

[4] = APR_HepG2_MicrotubuleCSK_72hr: Apredica 72-hour HepG2 Assay for Microtubule CSK Stabilty (AID 2282919); settings: HepG2 microtubule cytoskeleton, high-content imaging, actives raise or lower the signal
Procedure, shortened: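 HepG2, 72 hr cmpd exposure, 0.39–200 uM (10 pts, duplicate), 0.5% DMSO. 3.7% formaldehyde fix, 0.5% Triton perm, anti-alpha-tubulin/Cy5 plus Hoechst. HCS fluorescence intensity; bidirectional fit vs DMSO baseline; taxol as positive control.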

[5] = APR_HepG2_P-H2AX_24hr: Apredica 24-hour HepG2 Assay for H2AX Phosphorylation (AID 2282920); settings: high-content imaging, actives raise or lower the signal
Procedure, shortened: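 HCS fluorescence imaging of phospho-H2A.x immunostain (with Hoechst 33342 nuclear counterstain) in HepG2 after 24 hr compound exposure; 10 concentrations, 0.39–200 uM, duplicate wells, 0.5% v/v DMSO. Gain or loss of signal fitted relative to DMSO baseline.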

[6] = APR_HepG2_StressKinase_72hr: Apredica 72-hour HepG2 Assay for Stress Kinase (AID 2282921); settings: HepG2 stress kinase (phospho-c-Jun) imaging, actives raise or lower the signal
Procedure, shortened: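 Stress kinase signal is phospho-c-Jun immunofluorescence (1:500 primary, Cy3 secondary) in fixed, permeabilized human HepG2 cells imaged at 20x. Exposure lasted 72 hr over ten concentrations from 0.39 to 200 uM, 0.5% DMSO, in duplicate. Bidirectional fit versus DMSO.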

[7] = APR_HepG2_StressKinase_24hr: Apredica 24-hour HepG2 Assay for Stress Kinase (AID 2282922); settings: HepG2 stress kinase (phospho-c-Jun) imaging, actives raise or lower the signal
Procedure, shortened: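 Read-out: phospho-c-Jun immunofluorescence (Cy3 secondary) quantified by high-content imaging at 20x, nuclei defined by Hoechst 33342. Human HepG2 liver cells dosed 24 hr, 0.39–200 uM, DMSO 0.5% v/v; gain or loss of signal fitted relative to DMSO.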

[8] = APR_HepG2_p53Act_72hr: Apredica 72-hour HepG2 Assay for p53 Activation (AID 2282923); settings: high-content imaging, actives raise or lower the signal;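 note: average cellular p53 protein immunofluorescence intensity in HepG2 cells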
Procedure, shortened: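 After 72 h with compound (ten points, 0.39 to 200 uM, final DMSO 0.5% v/v), fixed HepG2 cells were labelled with sheep anti-p53 and Hoechst 33342 and imaged; gain or loss versus DMSO scored.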

[9] = APR_HepG2_NuclearSize_72hr: Apredica 72-hour HepG2 Assay for Nuclear Size (AID 2282925); settings: high-content imaging, actives raise or lower the signal
Procedure, shortened: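 Read-out: nuclear diameter from Hoechst 33342 images (ArrayScan, 20x, six fields/well), via cell-cycle image analysis. HepG2 were dosed 0.39–200 uM for 72 hr in 0.5% DMSO. Bidirectional fit relative to DMSO.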

[10] = ATG_CRE_CIS: Attagene CIS-FACTORIAL HepG2 Assay for human cAMP Responsive Element (CRE) binding protein 3 (AID 2282926); settings: HepG2 CRE cis-reporter, Attagene multiplexed mRNA; actives raise or lower the signal
Procedure, shortened: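 Readout: fluorescently labelled reporter transcripts resolved by capillary electrophoresis after RT-PCR, taken 24 h post-dosing in transfected HepG2. Endogenous transcription factor activity drives each cis-element reporter; gain or loss of signal fitted relative to DMSO control.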

[11] = ATG_CMV_CIS: Attagene CIS-FACTORIAL HepG2 Assay for human CMV (Internal Marker) (AID 2282928); settings: HepG2 CMV promoter reporter, transcription factor profiling; actives raise or lower the signal;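 note: endpoint acts as a background internal control marker rather than a target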
Procedure, shortened: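 Fluorescence intensity of RT-PCR-derived reporter fragments, resolved by capillary electrophoresis, gives the signal. HepG2 liver cells bearing transfected cis-element reporters were treated 24 h; activity in either direction was fit relative to DMSO-treated controls.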

[12] = ATG_DR4_LXR_CIS: Attagene CIS-FACTORIAL HepG2 Assay for human Liver X Receptor (LXR), DR4 submotif (AID 2282929); settings: HepG2 Attagene DR4 cis-reporter, mRNA transcription; actives raise or lower the signal
Procedure, shortened: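 Endogenous factor activity at a DR4 cis-element is read as reporter mRNA in transiently transfected HepG2 cells. Exposure lasts 24 h; transcripts are amplified, fluorescently labelled and sized by capillary electrophoresis, with DMSO as baseline.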

[13] = biological target: Aryl hydrocarbon receptor (Homo sapiens) (UniProt P35869); experiment: ATG_Ahr_CIS: Attagene CIS-FACTORIAL HepG2 Assay for human Aryl Hydrocarbon Receptor (Ahr) (AID 2282930); settings: HepG2 AhR cis-factorial reporter transcription; actives raise or lower the signal
Procedure, shortened: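 Endogenous factor activity is tracked through cis-promoter reporter units transfected into HepG2 cells. Transcript levels at 24 h are read by fluorescent RT-PCR and capillary electrophoresis, with activity in either direction scored relative to DMSO.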

[14] = ATG_AP_1_CIS: Attagene CIS-FACTORIAL HepG2 Assay for human Activator Protein 1 (AP-1) (AID 2282931); settings: HepG2 Attagene cis-factorial AP-1 reporter mRNA; actives raise or lower the signal
Procedure, shortened: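 Fluorescence of labelled PCR fragments separated by capillary electrophoresis gives reporter mRNA levels. HepG2 with transfected cis-regulated reporter units, 24 h exposure; DMSO serves as baseline for bidirectional curve fits.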

[15] = ATG_AP_2_CIS: Attagene CIS-FACTORIAL HepG2 Assay for human Activator Protein 2 (AP-2) (AID 2282932); settings: HepG2 AP-2 cis-reporter, Attagene transcription factor profiling; actives raise or lower the signal
Procedure, shortened: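 Liver-derived HepG2 line, cis-reporter system measuring endogenous factors; 24 h dosing; reporter mRNA detected by fluorescent RT-PCR and capillary electrophoresis.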

[16] = ATG_BRE_CIS: Attagene CIS-FACTORIAL HepG2 Assay for human Bone Morphogenetic Protein (BMP) Response Element (BRE) (AID 2282933); settings: HepG2 BMP response element reporter, Attagene transcription factor profiling; actives raise or lower the signal
Procedure, shortened: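 After a 24 h chemical treatment, transiently transfected HepG2 cells were lysed for RNA; reporter transcripts were quantified by fluorescent RT-PCR and capillary electrophoresis, normalised to DMSO.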

[17] = biological target: CCAAT/enhancer-binding protein beta (Homo sapiens) (UniProt P17676); experiment: ATG_C_EBP_CIS: Attagene CIS-FACTORIAL HepG2 Assay for human CCAAT/Enhancer Binding Protein (C/EBP) beta (AID 2282927); settings: HepG2 Attagene cis-factorial transcription factor reporter; actives raise or lower the signal
Procedure, shortened: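 HepG2, transient MRTU transfection, 24 h treatment. RT-PCR plus CE fluorescence; DMSO negative control, bidirectional fit.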

[18] = biological target: Retinoic acid receptor alpha (Homo sapiens) (UniProt P10276); experiment: ATG_DR5_RAR_CIS: Attagene CIS-FACTORIAL HepG2 Assay for human Retinoic Acid Receptor Alpha (RARE), DR5 submotif (AID 2282934); settings: HepG2 Attagene cis-factorial RARE DR5 reporter, mRNA; actives raise or lower the signal;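 for AC50: reporter responds to endogenous RAR alpha beta and gamma in HepG2 not RARA alone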
Procedure, shortened: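 After 24 h of chemical exposure, transiently transfected HepG2 cells were lysed for total RNA; the DR5-regulated reporter transcript was quantified via RT-PCR and capillary electrophoresis, with activity fitted bidirectionally against DMSO.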

[19] = APR_HepG2_MitoMass_72hr: Apredica 72-hour HepG2 Assay for Mitochondrial Mass (AID 2282924); settings: high-content imaging, actives raise or lower the signal;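 note: MitoTracker Red CMXRos stain intensity per cell imaged as mitochondrial mass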
Procedure, shortened: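 Read-out: MitoTracker Red fluorescence intensity from automated imaging (20x, six fields per well) in human HepG2 liver cells. Dosing ran 72 hr, 0.39–200 uM, 0.5% DMSO; bidirectional curve fitting versus DMSO baseline.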

Measured: AC50

Aryl hydrocarbon receptor (Homo sapiens), sequence (P35869 whole entry, looked up): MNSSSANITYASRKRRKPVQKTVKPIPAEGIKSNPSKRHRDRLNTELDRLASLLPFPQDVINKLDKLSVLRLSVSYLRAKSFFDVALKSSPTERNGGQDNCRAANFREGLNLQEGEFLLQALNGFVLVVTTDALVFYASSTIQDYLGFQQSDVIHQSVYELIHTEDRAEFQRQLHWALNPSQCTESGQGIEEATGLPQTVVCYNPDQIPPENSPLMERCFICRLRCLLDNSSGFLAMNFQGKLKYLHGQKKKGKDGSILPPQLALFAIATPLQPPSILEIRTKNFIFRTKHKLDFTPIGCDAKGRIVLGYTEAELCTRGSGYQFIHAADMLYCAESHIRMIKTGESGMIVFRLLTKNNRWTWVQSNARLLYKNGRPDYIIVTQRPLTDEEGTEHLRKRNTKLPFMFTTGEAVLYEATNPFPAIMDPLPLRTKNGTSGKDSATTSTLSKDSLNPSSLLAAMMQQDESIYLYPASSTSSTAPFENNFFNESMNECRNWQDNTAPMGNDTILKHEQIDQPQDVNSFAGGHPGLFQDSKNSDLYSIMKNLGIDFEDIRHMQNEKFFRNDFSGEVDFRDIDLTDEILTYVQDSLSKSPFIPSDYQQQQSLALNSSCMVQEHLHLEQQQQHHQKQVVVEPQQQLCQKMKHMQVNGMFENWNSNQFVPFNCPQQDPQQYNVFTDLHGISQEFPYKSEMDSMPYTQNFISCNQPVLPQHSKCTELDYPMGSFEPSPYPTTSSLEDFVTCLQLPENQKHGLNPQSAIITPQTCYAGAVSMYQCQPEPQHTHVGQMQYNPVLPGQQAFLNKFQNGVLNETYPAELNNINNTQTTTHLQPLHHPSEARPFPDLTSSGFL
CCAAT/enhancer-binding protein beta (Homo sapiens), sequence (P17676 whole entry, looked up): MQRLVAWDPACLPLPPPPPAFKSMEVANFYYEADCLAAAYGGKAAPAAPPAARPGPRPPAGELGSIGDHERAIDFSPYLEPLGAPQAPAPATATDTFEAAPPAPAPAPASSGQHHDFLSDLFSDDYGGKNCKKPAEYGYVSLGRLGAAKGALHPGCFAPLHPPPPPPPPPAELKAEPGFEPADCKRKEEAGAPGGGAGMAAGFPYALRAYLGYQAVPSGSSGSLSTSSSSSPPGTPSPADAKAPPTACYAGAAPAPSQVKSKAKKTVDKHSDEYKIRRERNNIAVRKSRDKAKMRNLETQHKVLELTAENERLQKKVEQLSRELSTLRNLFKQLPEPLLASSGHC
Retinoic acid receptor alpha (Homo sapiens), sequence (P10276 whole entry, looked up): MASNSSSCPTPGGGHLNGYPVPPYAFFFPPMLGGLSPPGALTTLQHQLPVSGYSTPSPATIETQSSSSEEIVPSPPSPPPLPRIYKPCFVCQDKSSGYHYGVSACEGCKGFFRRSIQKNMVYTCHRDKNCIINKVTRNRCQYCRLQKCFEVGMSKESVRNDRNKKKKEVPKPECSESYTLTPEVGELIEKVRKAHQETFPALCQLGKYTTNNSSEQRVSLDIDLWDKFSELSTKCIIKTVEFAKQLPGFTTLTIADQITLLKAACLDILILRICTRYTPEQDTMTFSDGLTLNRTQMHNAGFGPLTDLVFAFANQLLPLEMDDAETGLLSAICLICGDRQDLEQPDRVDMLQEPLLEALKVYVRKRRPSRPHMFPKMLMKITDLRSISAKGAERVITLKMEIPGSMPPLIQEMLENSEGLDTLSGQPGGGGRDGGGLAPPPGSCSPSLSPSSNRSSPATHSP

Cc1cc(=O)[nH]c(=S)[nH]1
not listed: [17] | [18] | [19]
inactive: all other assays above

CN[C@H]1CC[C@@H](c2ccc(Cl)c(Cl)c2)c2ccc(S(N)(=O)=O)cc21
active: [1] 6.85 µM | [3] 3.89 µM | [4] 12.1 µM | [5] 100 µM | [6] 123 µM
not listed: [10] | [15] | [18] | [19]
inactive: all other assays above

NCC1(Cc2noc(=O)[nH]2)CCCCC1
not listed: [15] | [19]
inactive: all other assays above

CC(=O)OCCOCCOCCOC(C)=O
not listed: [15] | [17] | [19]
inactive: all other assays above

OC[C@@H](O)[C@@H](O)[C@H](O)[C@H](O)CO
not listed: [17]
inactive: all other assays above

COC(=O)c1ccc(O)cc1
not listed: [17]
inactive: all other assays above

CCCCCCCCCCO
not listed: [10] | [15] | [19]
inactive: all other assays above

COc1ccc(S(=O)(=O)N2C(=O)[C@@](c3ccccc3OC)(N3C[C@H](O)C[C@H]3C(=O)N(C)C)c3cc(Cl)ccc32)c(OC)c1
active: [1] 61 µM | [3] 40.7 µM | [5] 68.2 µM | [6] 100 µM | [8] 100 µM | [9] 130 µM | [12] 26.1 µM | [13] 29.9 µM | [14] 27.6 µM | [16] 55.5 µM
inactive: [2] | [4] | [7] | [11] | [15] | [18]

Cc1cccc([N+](=O)[O-])c1C
not listed: [19]
inactive: all other assays above

CCOc1ccc2c(c1)C(C)=CC(C)(C)N2
active: [1] 103 µM | [3] 78.2 µM | [5] 72.7 µM | [8] 76.1 µM | [11] 69.4 µM | [12] 175 µM | [14] 100 µM
not listed: [17]
inactive: all other assays above

CC1(C)NC(=O)NC1=O
not listed: [10]
inactive: all other assays above

COCCOCCOC
not listed: [15] | [17] | [19]
inactive: all other assays above

CCCCCCCCCCCCCO
active: [1] 113 µM | [2] 120 µM | [3] 104 µM | [10] 10.3 µM | [11] 59.4 µM | [14] 34.3 µM | [16] 34.3 µM | [18] 11.7 µM
not listed: [17]
inactive: all other assays above

CCCCCCOCCO
not listed: [10]
inactive: all other assays above

c1cc(-c2ccncc2)ccn1
not listed: [15] | [17] | [19]
inactive: all other assays above

CCCCCC(=O)O
active: [13] 82.2 µM
not listed: [10] | [15] | [17] | [19]
inactive: all other assays above
